Screening data: PubChem, National Center for Advancing Translational Sciences (NCATS)
PI5P4K alpha inh: inhibitors of human PI5P4K alpha | P48426 | PI5P4Kalpha enzyme, ADP-Glo luminescence, 60 min; stronger effect = lower value | max response, % | 330,000 tested, 1.2% active; active = max response of -50% or lower; inconclusive = between -30% and -50%; inactive = -30% or higher; note: value at the top dose of about 77 µM; % is set by controls: 0 for no effect and ±100 for the full control effect
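Controls without substrate or without enzyme flank wells where PI5P4Kalpha converts substrate using 5 microM ATP (final). Incubation lasts 60 minutes at room temperature; ADP formed is read by ADP-Glo luminescence.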
HP1b binding inh: HP1-beta chromodomain-methylated histone interaction inhibition. P83916. AlphaScreen HP1-beta / biotin-H3K9me3 peptide binding. Potency, µM (top dose mostly 114 µM), for inactives: top-dose activity change, negative = inhibition, actives largely listed as inhibitors. 390,000 tested, 0.56% active. AID 540317; note: potency is the fitted concentration of half-maximal effect; nearly all actives have a fitted effect of over 70% in size
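AlphaScreen: HP1-beta (50 nM) preformed 30 min with biotin-H3(1-18)K9me3 peptide (50 nM) in PBS pH 7.4, 0.01% Tween-20. Compound added for 30 min at RT, then streptavidin donor/nickel chelate acceptor beads (10 ug/mL) for 30 min.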
G9a block: inhibitors of human histone lysine methyltransferase G9a | Q96KQ7 | G9a H3K9 monomethylation, AlphaScreen, 2 h | Potency, µM (doses to about 102 µM), inactives show top-dose activity, negative = inhibition, actives largely listed as inhibitors | 350,000 tested, 8.8% active | AID 504332; note: potency is the fitted concentration of half-maximal effect; % is set by controls: 0 for no effect and ±100 for the full control effect; nearly all actives have a fitted effect of over 75% in size
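G9a (20 nM) preincubated 15 min RT with compounds, then 500 nM biotinylated H3K9 peptide and 20 uM SAM added; 2 h RT reaction. Monomethyl-H3K9 product detected by AlphaScreen with anti-H3K9me1 antibody, streptavidin donor and anti-rabbit IgG acceptor beads.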
BAZ2B block: BAZ2B (human) inhibition | Q9UIF8 | AlphaScreen BAZ2B-H3K14Ac peptide displacement | 360,000 tested, 4.4% active | Potency, µM (doses to about 114 µM), without a hit: at the top dose activity change, negative = inhibition, hits mostly inhibitors; note: potency is the fitted concentration of half-maximal effect; % is set by controls: 0 for no effect and ±100 for the full control effect; nearly all actives have a fitted effect of over 60% in size
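BAZ2B (50 nM) with biotin-H3(5-23)K14Ac peptide (50 nM) in PBS pH 7.4, 0.01% Tween-20, preformed 30 min, then compound 30 min at room temperature; top concentration 110uM. AlphaScreen streptavidin donor/nickel chelate acceptor beads (10 ug/mL final), 20 min dark, signal read.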
PLK1 PBD block: PLK1 (human) polo-box domain binding inhibition; 360,000 tested, 2.8% active; P53350; Plk1 PBD binding of FITC phosphopeptide, fluorescence polarization; Potency, µM, inactives show max response, negative = inhibition, actives largely listed as inhibitors; AID 720504; note: potency is the fitted concentration of half-maximal effect; series mostly up to about 57 µM; % is set by controls: 0 for no effect and ±100 for the full control effect; nearly all actives have a fitted effect of over 65% in size
Target sequence (P53350 whole entry, looked up, the tested form may be a part): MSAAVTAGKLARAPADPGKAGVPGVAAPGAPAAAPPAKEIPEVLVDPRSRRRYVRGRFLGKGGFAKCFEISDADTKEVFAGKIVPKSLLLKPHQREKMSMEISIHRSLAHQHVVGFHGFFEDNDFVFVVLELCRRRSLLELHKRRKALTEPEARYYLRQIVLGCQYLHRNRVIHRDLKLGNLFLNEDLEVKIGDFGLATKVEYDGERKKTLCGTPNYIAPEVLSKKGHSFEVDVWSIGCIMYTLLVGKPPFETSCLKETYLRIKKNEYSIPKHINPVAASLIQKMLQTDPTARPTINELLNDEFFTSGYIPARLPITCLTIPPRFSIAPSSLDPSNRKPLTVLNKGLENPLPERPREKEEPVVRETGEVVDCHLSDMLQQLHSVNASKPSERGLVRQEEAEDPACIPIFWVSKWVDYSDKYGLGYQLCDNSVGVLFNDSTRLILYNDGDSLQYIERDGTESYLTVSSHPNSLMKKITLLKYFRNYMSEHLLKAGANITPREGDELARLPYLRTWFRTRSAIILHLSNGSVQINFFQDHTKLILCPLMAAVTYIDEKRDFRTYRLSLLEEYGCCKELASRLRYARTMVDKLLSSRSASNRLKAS
JMJD2A Tudor: JMJD2A Tudor domain (human) inhibition | AID 504339 | AlphaScreen JMJD2A-Tudor / H3K4me3 peptide binding | Potency, µM (highest dose often 114 µM), for inactives: at the top dose activity change, negative = inhibition, hits mostly inhibitors | O75164 | 390,000 tested, 4.4% active; note: potency is the fitted concentration of half-maximal effect; % is set by controls: 0 for no effect and ±100 for the full control effect; nearly all actives have a fitted effect of over 50% in size
* = called active by the depositor; u = inconclusive; x = not tested or not shown; [ ] = remark or other dose. This is a sample that favours compounds with a hit; in the whole collection about 12% have one here. Unless noted, calls come from the whole dose curve; as a rule, active = well fitted curve in the direction sought with a large enough effect; inconclusive = small, poorly fitted or top-dose-only effect, or another doubt; inactive = no such curve, though single readings can be large; an effect the other way counts as inactive or inconclusive.

SMILES	PI5P4K alpha inh	HP1b binding inh	G9a block	BAZ2B block	PLK1 PBD block	JMJD2A Tudor
O=S(=O)(Cc1ccccc1)Nc1ccc(Br)cn1	0	63%	71µM*	-14%	-10%	-3%
O=C(O)c1ccc(-c2nc(-c3ccc(Cl)c(Cl)c3)cs2)cc1	-3	40%	-34%	-12%	27µM*	-11%
CC(=O)NCc1ccc(C(=O)CSc2nnc(C3CC3)n2C2CC2)cc1	-13	1%	u	-4%	-24%	22µM*
COc1ccc(Cn2nnnc2C(c2ccc(F)cc2)N2CCN(C3CCCC3)CC2)cc1 (stereo not drawn)	-3	15%	13%[59 µM]	-1%	0%	6%
Cc1ccc(Cn2c(=O)n(Cc3ccc(Cl)cc3)c(=O)c3cccnc32)cc1	x	31%	2%[59 µM]	15%	x	1%
COc1ccccc1NC(=O)C1=C(C)Nc2nc(SCc3cccc(F)c3)nn2C1c1ccc(C(=O)O)cc1 (stereo not drawn)	x	30%	8%[12.7 µM]	50µM*	x	-17%
COc1cccc(NC(=O)CN(CCc2ccccc2)S(=O)(=O)c2ccc(Cl)cc2)c1	x	-19%	14µM*	u	x	28µM*
C/C(=N/NC(=O)CN(c1ccccc1)S(=O)(=O)c1ccccc1)c1ccccc1O	3	41%	x	13µM*	-4%	u
Cc1c(C)n(Cc2ccc(F)cc2)c2ccc(C(=O)N3CCN(c4ccc(F)cc4)CC3)cc12	x	14%	-43%[59 µM]	-38%	x	u
CC1CCN(C(=S)NC(=O)c2cccc([N+](=O)[O-])c2)CC1	-6	24%	71µM*	-25%	-7%	-28%
CC1(C)Cc2c(sc3nn[nH]c(=O)c23)CO1	-8	-13%	32µM*	14%	u	-12%
CC(C)(C)c1ccc(OCCC(=O)Nc2cccc(S(=O)(=O)N3CCCC3)c2)cc1	-2	17%	3.5µM*	4%	2%	-15%
CS(=O)(=O)C1=NSC2=NC(=O)/C(=C\c3ccc(-c4ccccc4)o3)C(=N)N21	x	x	50µM*	-6%	x	x
COc1ccc(N2CCN(C(=O)C(CC(C)C)NS(=O)(=O)c3ccc4nc(C)sc4c3)CC2)cc1 (stereo not drawn)	x	9%	u	u	x	-24%
COc1ccc(NC(=O)CSc2nc3ccc(OC)cc3[nH]2)cc1	-8	32%	9%[12.7 µM]	-12%	1%	-8%
CN(CCCn1cnc2c(OCc3ccccc3)ncnc21)Cc1ccco1	-2	x	x	x	4%	x
O=C(Nc1nccs1)C1CCCN(S(=O)(=O)c2cccnc2)C1 (stereo not drawn)	1	13%	-11%	-6%	21µM*	u
CN(C)c1ccc(/C=C2/C=C(c3ccc4c(c3)CCCC4)OC2=O)cc1	6	u	-17%[59 µM]	u	2%	2.5µM*
O=C(NCCN1CCCCC1)c1ccc(Cn2c(SCc3ccc(F)cc3)nc3cccnc32)cc1	x	18%	-28%[59 µM]	-11%	x	-24%
CCC1CC=CC2C1C(=O)N(Cc1ccccc1)C2c1ccc2ccccc2c1 (stereo not drawn)	x	41%	x	x	x	-4%
CCCCN(C)C(=O)Cc1c(OC)ccc2cc(Br)ccc12	-16	u	32µM*	-3%	24µM*	25µM*
O=C(CSc1ncc(CO)n1Cc1ccccc1)Nc1ccc(C(F)(F)F)cc1	x	-1%[57 µM]	-39%[59 µM]	u	x	u
Cc1nc(C)c(-c2csc(Nc3ccc(C(=O)O)c(O)c3)n2)s1	-72*	-4%	u	u	-22%	-32%
CCCCn1c(=O)c2[nH]c(C34CC5CC(CC3C5)C4)nc2n(CCCO)c1=O	x	x	27%[59 µM]	x	x	x
CC(C)Oc1ccc(C(=O)Nc2ncn[nH]2)cc1	-6	60%	-71%	50µM*	-2%	u
SMILES	PI5P4K alpha inh	HP1b binding inh	G9a block	BAZ2B block	PLK1 PBD block	JMJD2A Tudor
CCCN(CCC)CCN1C(=O)C2C(C(=O)Nc3cccc(SC)c3)C3C=CC2(O3)C1C(=O)NC1CCCCC1 (stereo not drawn)	3	30%	u	-20%	-8%	-8%
COc1ccc(-n2cnnc2SCC(=O)c2cc(C)n(Cc3cccs3)c2C)cc1	-8	3%	u	x	-7%	u
CCc1ccc2[nH]c3nc(SCC(=O)NCC4CCCO4)nnc3c2c1 (stereo not drawn)	6	8%	18%	-3%	-1%	0%
CN(c1ccccc1)S(=O)(=O)c1cccc(C(=O)Nc2ccc(N3CCOCC3)cc2)c1	1	-29%	56µM*	u	-4%	u
O=C1OC(C(=O)Nc2cc(C(F)(F)F)ccc2Cl)Cc2ccccc21 (stereo not drawn)	x	26%	-4%[59 µM]	u	x	-12%
CCN(CC)CCNC(=O)c1ccc(Cn2c(=O)c3cccn3c3cccnc32)cc1	x	30%	1%[59 µM]	-20%	x	-5%
COc1ccc(NC(=O)CC2C(=O)N(c3ccc(C)cc3)C(=O)N2Cc2ccc(C)cc2)cc1 (stereo not drawn)	x	28%	-7%[59 µM]	-1%	x	-10%
COc1cc2c(O)c3c(c(-c4ccc5c(c4)OCO5)c2cc1OC)C(=O)OC3	x	13%	x	-7%	-16%	-20%
CC(=O)N1CCN(S(=O)(=O)c2cccc(C(=O)Nc3ccc4c(c3)CCC4)c2)CC1	0	28%	28µM*	18%	-7%	-20%
O=C(NC(=S)Nc1nc(-c2ccc(Cl)cc2)cs1)c1cccs1	0	-16%	21%[59 µM]	-17%	11µM*	u
Cc1ccc(N=CC2=C(O)CC(C)(C)CC2=O)nc1	5	37%	u	13%	-2%	-6%
COCCNC(=O)c1ccc2c(=O)n(CCc3ccccc3)c(SCC(=O)CC(=O)OC)nc2c1	x	45%	1%[59 µM]	1%	x	-6%
CN1CCN(C(=O)c2ccc(C(C)(C)C)cc2)CC1	x	51%	16%[59 µM]	79µM*	-4%	-19%
COc1cc2c(=O)n(Cc3ccccc3)c(=O)n(CC(=O)Nc3cc(C(F)(F)F)ccc3Cl)c2cc1OC	x	47%	28%[59 µM]	39%	x	-11%
CCn1c(C)c(C)c2cc(C(=O)NCCCN3CCN(C)CC3)ccc21	5	-6%	u	u	0%	-28%
